Screening data as filed in PubChem.
Most compounds without a hit are left out; they make up all but 8.8% or so of the library.
HttQ103 aggreg – mutant huntingtin aggregation inhibition; Potency, µM (series often up to 46.1 µM), for the others: top-dose activity change, negative = inhibition, hits mostly inhibitors; PC12 HttQ103-GFP aggregates, Acumen cytometry, 40 h; 220,000 compounds, 1.1% hits; AID 1688; further: on the % scale 0 is the no-effect control and ±100 the full control effect; nearly all actives have a fitted effect of over 60% in size
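Aggregates are detected as GFP objects 1–25 µm with signal 6 STDEV over background in lysates of induced PC12 cells. These carry Huntingtin exon 1 with 103 glutamines fused to GFP under an ecdysone promoter; compounds titrated.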
HTT ATP protect – protects HTT-Q103 PC12 cells, measured by ATP. PC12 HTT-Q103 induced, cytoprotection, ATP luminescence, 40 h. Potency, µM (doses to about 56.4 µM), without a hit: cytoprotection (ATP increase), hits mostly activators. 230,000 compounds, 0.14% hits. AID 1471; further: % of control where 0% means no effect; nearly all actives have a fitted effect of over 45% in size
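PC12 cells with ecdysone-inducible HTT exon 1 Q103-GFP, induced with 100 nM tebufenozide and co-treated with library compounds in a dose series (1536-well, 1500 cells/well). Cytoprotection read as ATP content by ATPlite luminescence.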
ALDH1A1 inh – blocks purified human ALDH1A1 activity | AID 1030 | 220,000 compounds, 7.3% hits | Potency, µM (titrated, usually from 75.3 µM), for inactives: at the top dose activity, negative = inhibition, actives largely listed as inhibitors | Purified ALDH1A1, NADH fluorescence, propionaldehyde substrate | P00352; active means well fitted inhibition curve with a large enough effect, not every such curve was filed as active; inconclusive means small, poorly fitted or top-dose-only effect, or another doubt; inactive means no such curve, though single readings can be large or run the other way;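 further: plate controls were no enzyme wells and a reference inhibitor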
LMNA splice mod – changes lamin A minigene splicing in HeLa cells. HeLa LMNA splicing GFP/RFP minigene ratio, 48 h. Potency, µM (doses to about 46.1 µM), for inactives: at the highest dose ratio change, negative = inhibition, actives largely listed as inhibitors. 200,000 compounds, 0.01% hits; active means well fitted inhibition curve with a large enough effect in the signal ratio, with a control signal flat, not every such curve was filed as active; inconclusive means small, poorly fitted or top-dose-only effect, or effect the other way, or a change in a side signal; the % refers to the signal ratio; further: on the % scale 0 is the no-effect control and ±100 the full control effect
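S3 HeLa cells stably expressing lamin A-EGFP splicing minigene plus DsRed2, 600 cells/well, 48 h compound exposure at 37C. Laser-scanning cytometry; analysed as GFP (500-530 nm)/RFP (575-640 nm) total intensity ratio; 0.5% DMSO vehicle.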
HPGD inh – blocks human HPGD enzyme activity. purified HPGD, NADH fluorescence kinetic, PGE2 substrate. P15428. Potency, µM, for the others: top-dose activity change, negative = inhibition, usual class: inhibitors. AID 894. 150,000 compounds, 4.3% hits; active means well fitted inhibition curve with a large enough effect, not every such curve was filed as active; inconclusive means small, poorly fitted or top-dose-only effect, or another doubt; inactive means no such curve, though single readings can be large or run the other way; further: on the % scale 0 is the no-effect control and ±100 the full control effect
Target sequence (P15428 whole entry, looked up): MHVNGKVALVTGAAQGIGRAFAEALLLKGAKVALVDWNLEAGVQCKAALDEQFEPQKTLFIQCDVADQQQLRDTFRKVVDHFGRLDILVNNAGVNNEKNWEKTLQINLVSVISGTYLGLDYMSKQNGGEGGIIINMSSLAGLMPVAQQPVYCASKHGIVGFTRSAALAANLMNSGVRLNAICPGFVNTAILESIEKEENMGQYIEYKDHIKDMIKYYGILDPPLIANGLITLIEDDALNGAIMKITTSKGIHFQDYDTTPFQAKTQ
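NADH formation kinetics: reaction with 30 uM PGE2 and 1 mM NAD+ (final), 20 nM enzyme, Tris-HCl pH 8 with Tween 20, after 15 min compound preincubation at room temperature. Fluorescence change, last versus first of five reads.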
The depositor's hits bear a star; ? = inconclusive; · = no result shown; [ ] = remark or other dose. Unless noted, the call rests on the fitted dose curve; in most records, active means well fitted curve in the direction sought with a large enough effect; inconclusive means small, poorly fitted or top-dose-only effect, or another doubt; inactive means no such curve, though single readings can be large; an effect the other way counts as inactive or inconclusive. Potency means the concentration at half of the fitted maximal effect.

SMILES	HttQ103 aggreg	HTT ATP protect	ALDH1A1 inh	LMNA splice mod	HPGD inh
COc1cccc(-n2c(SCC(=O)N3c4ccccc4CC3C)nnc2-c2ccco2)c1 (configuration not stated)	-18%	-29%	25µM*	-1%	-30%
O=C(c1cccc2c1-c1ccccc1/C2=N/O)N1CCCCC1	11µM*	6%	?	?	-1%
CCN1CCN(C(=O)N2CCOCC2)CC1	7%[9.22 µM]	18%[10 µM]	6%	?	·
O=C(Oc1c(Cl)cc(Cl)c2cccnc12)c1cccc([N+](=O)[O-])c1	2.8µM*	-81%[10 µM]	-2%	?	-12%
COc1ccccc1-c1nn2c(-c3ccco3)nnc2s1	-4%	-65%	?	-15%	?
CCN(CC)c1ccc(N=Cc2c(C)[nH]c3ccccc23)cc1	11µM*	·	0.45µM*	?	?
Cc1ccc(S(=O)(=O)NCC(=O)N(CC(=O)NCC2CCCO2)Cc2ccccc2)cc1 (configuration not stated)	-16%	6%	?	13%	-1%
COc1cc(C(Nc2ccc3c(c2)OCO3)C(=O)NC2CCCCC2)cc(OC)c1OC (configuration not stated)	-16%	-16%	0.63µM*	1%	-29%
O=C(c1ccccc1F)N1CCN(c2ncccn2)CC1	13%	-3%	?	7%	-14%
C=CCNC(=O)c1cc(Cl)ccc1Cl	3%	14%	0%	2%	20µM*
COc1ccc(-c2cc(=O)c3c(O)cc(O[C@@H]4OC(COC5OC(C)C(O)C(O)[C@@H]5O)C(O)C(O)C4O)cc3o2)cc1 (some centres not stated)	·	-14%	-5%	·	22µM*
CN=C1NN=C(c2cc(C)n(-c3ccc(Cl)cc3)c2C)CS1	11%	-9%	8.9µM*	-12%[46 µM]	·
O=C(NC(=S)Nc1ccc(N2CCCCC2)cc1)c1ccc2c(c1)OCCO2	-3%	·	10µM*	?	28µM*
COc1cc(Cl)cc(C2NC(=S)NC(c3ccccc3)=C2C(C)=O)c1OCC(=O)O (configuration not stated)	9%[9.22 µM]	-21%[10 µM]	-10%	·	·
BrC/C=C/CBr	·	-10%	25µM*	·	-2%
Cc1oc(C(=O)Nc2ccc(C(=O)O)cc2)cc1COc1ccccc1	10%	-12%	-7%	?	20µM*
COc1ccccc1N1CCN(C(CNC(=O)C2CCCCC2)c2cccnc2)CC1 (configuration not stated)	?	-27%	3%	?	5%
CC(C)c1ccc(NC(=O)c2sccc2-n2cccc2)cc1	?	-16%	?	·	·
COc1ccc(OC)c(-n2c(SCC(=O)N3CCc4ccccc43)nc3c(c2=O)SCC3)c1	-6%	5%[10 µM]	8%	-8%	-15%
Cc1cc(C)nc(NN2C(=O)/C(=C/c3ccccc3)SC2=S)n1	-15%	8%	?	1%	35µM*
Cc1ccccc1-n1c(=O)/c(=C\c2ccco2)s/c1=C(/C#N)C(=O)Nc1ccccc1	11%	-8%	20µM*	5%	-14%
O=C1c2cccnc2C(Nc2ccccc2)N1Cc1ccco1 (configuration not stated)	3%	-20%	22µM*	10%	?
CCOC(=O)CSc1nnc(CSc2nc3sc4c(c3c(=O)[nH]2)CCC4)n1-c1ccccc1	-8%	11%	8%	22%	8.9µM*
COn1c(-c2ccccc2)nc2c1CCc1nonc1-2	14%	-4%	7.9µM*	5%	-23%
COc1cccc(CNC(=O)C(=O)NCC(c2ccco2)S(=O)(=O)c2cccs2)c1 (configuration not stated)	·	·	·	-8%[46 µM]	·
SMILES	HttQ103 aggreg	HTT ATP protect	ALDH1A1 inh	LMNA splice mod	HPGD inh
O=C(CSc1nccc(=O)[nH]1)Nc1ccc(Br)c(Cl)c1	-25%	1%[0.074 µM]	?	?	32µM*
O=C(Cn1cncn1)NCc1ccc(Cl)cc1	-3%	-8%[10 µM]	-3%	-1%	-3%
Cc1ccc(NCCC(=O)c2cccc([N+](=O)[O-])c2)cc1	?	13%[10 µM]	0.32µM*	-16%	-10%
COc1cc(/C=C(\C#N)c2ccccn2)cc(OC)c1O	6%[9.22 µM]	-20%[10 µM]	·	·	·
CCSc1nc2c(c(=O)[nH]c(=O)n2C)n1C/C=C(/C)Cl	-19%	1%	14µM*	3%	?
O=C(OCc1cc(=O)n2nc(-c3cccs3)sc2n1)c1cccc(F)c1	·	·	·	5%[46 µM]	·
O=c1c(Cc2ccc(Cl)cc2Cl)c(O)ccn1Cc1ccc(Cl)cc1	20µM*	-4%[10 µM]	?	?	?
CCN(CC)C(=O)c1cccnc1	-3%	29%	·	·	·
CC(C)CCn1cnc2c(oc3nc4c(cc32)CCCC4)c1=O	-8%[9.22 µM]	-17%[10 µM]	3.2µM*	·	·
COc1ccc2c(c1)O[C@@H](c1ccc3c(c1)OCO3)[C@H](OC(=O)NCc1ccc3c(c1)OCO3)C2=O	·	·	-6%	·	-7%
Cc1cc2cc3c(cc2nc1SCc1ccccn1)OCCO3	-14%	6%[10 µM]	-5%	-16%	-10%
O=C(NCCO)c1ccc(Cl)c(Cl)c1	?	0%	2%	?	?
CCOC(=O)c1cccc(NC(=O)N2CC(CC)Oc3ccccc32)c1 (configuration not stated)	·	·	·	-9%[46 µM]	·
CC1=C(/C=C\C(=O)O)C(C)(C)CCC1	·	-10%[10 µM]	-4%[13.5 µM]	·	-1%
CON(C)C(=O)c1nnc2c(n1)[nH]c1ccccc12	·	-13%[10 µM]	-5%[13.5 µM]	·	·
COc1ccc(/C=N/NC(=O)c2ccc(CSc3nc(C)cc(C)n3)cc2)c(OC)c1OC	7%	42%[10 µM]	?	?	35µM*
S=c1[nH]nc(-c2cccs2)n1C1CCCCC1	3%[9.22 µM]	-4%[10 µM]	·	·	·
CCOC(=O)c1sc(N)c(C(=O)OC)c1C	14%[9.22 µM]	-8%[10 µM]	-12%	·	·
O=C1N=C(N2CCOCC2)S/C1=C\c1ccc(OS(=O)(=O)c2ccccc2)cc1	0%[9.22 µM]	-30%[10 µM]	28µM*	·	·
CC1Cc2ccccc2N1CC(=O)Nc1ccc(Cl)c(S(=O)(=O)N(C)C)c1 (configuration not stated)	-24%	-26%	?	0%[9.22 µM]	·
CN(C)S(=O)(=O)c1ccc(C(=O)Nc2ccc(CCC(=O)N3CCCC3)cc2)cc1	-24%	-9%	22µM*	-9%	16µM*
NC(=S)n1[nH]c(-c2ccc([N+](=O)[O-])cc2)c(N=Nc2cccc([N+](=O)[O-])c2)c1=O	13µM*	-121%	25µM*	?	·
Cc1cc(-c2csc(NCc3ccccc3)n2)c(C)n1C	10%	-12%	20µM*	-8%[46 µM]	·
COc1ccc(CCNC(=O)c2cc(-c3cc(C)ccc3O)n[nH]2)cc1OC	-10%[9.22 µM]	-4%	2%	-13%	4µM*
Cc1ccc(Cc2c[nH]c(=S)s2)cc1	?	23%[10 µM]	8.9µM*	·	·
